# For part of these data: Entries with a potency or affinity are not part of this list. The list shows a part of the results. Activity calls are given as the source filed them.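 How the source made its calls, unless noted: active means GFP response above 150% of the DMSO level; inconclusive means fewer than 70 events counted for a yeast strain; inactive means the rest.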
# What was measured:
# [1] = molecular target: Cell division control protein 42 homolog (Homo sapiens) (UniProt P60953); experiment: activated mutant Cdc42 GTP-binding inhibitors, dose response, biochemical, multiplex bead flow cytometry, Bodipy-FL-GTP (AID 1333;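 active means fitted half-maximal concentration within the tested dose range, moderate curve steepness, a statistically real signal drop, and little compound fluorescence or tag-binding interference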)
# Chain of Cell division control protein 42 homolog (Homo sapiens) (P60953 whole entry, looked up): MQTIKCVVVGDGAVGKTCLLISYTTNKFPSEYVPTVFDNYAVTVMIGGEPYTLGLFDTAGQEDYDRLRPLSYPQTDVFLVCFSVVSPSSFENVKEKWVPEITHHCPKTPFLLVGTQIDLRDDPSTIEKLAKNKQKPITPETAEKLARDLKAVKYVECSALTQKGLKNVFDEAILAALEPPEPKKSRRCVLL
# [2] = molecular target: Cell division control protein 42 homolog (Homo sapiens) (UniProt P60953); experiment: wildtype Cdc42 GTP-binding inhibitors, dose response, biochemical, multiplex bead flow cytometry, Bodipy-FL-GTP (AID 1334;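 active means fitted half-maximal concentration within the tested range, moderate curve steepness, significant signal drop, and little compound fluorescence or bead-linkage interference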); conditions: bead-based flow cytometry, Bodipy-FL-GTP binding to GST-Cdc42; at 100 µM (top of the series) unless noted
# [3] = molecular target: GTPase HRas (Homo sapiens) (UniProt P01112); experiment: inhibitors of GTP binding to wildtype Ras, dose response, biochemical, multiplex bead flow cytometry (AID 1335;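 active means fitted half-maximal concentration within 10 nM to 100 µM, steepness 0.5 to 2, significant signal drop, low assay interference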); conditions: bead-based flow cytometry, Bodipy-GTP binding to GST-Ras; at 100 µM (top of the series) unless noted
# Chain of GTPase HRas (Homo sapiens) (P01112 whole entry, looked up): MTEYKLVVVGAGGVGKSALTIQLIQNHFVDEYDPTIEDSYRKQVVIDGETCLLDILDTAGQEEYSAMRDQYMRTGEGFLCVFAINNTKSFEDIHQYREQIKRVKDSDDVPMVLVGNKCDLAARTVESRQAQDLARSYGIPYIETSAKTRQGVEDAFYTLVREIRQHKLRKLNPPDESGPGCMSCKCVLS
# [4] = system: Ras-related protein Rab-7a (dog), GTP binding; experiment: Rab7 GTP binding inhibitors, potency, dose response, biochemical, wildtype, multiplex bead flow cytometry (AID 1336; call rule not given here)
# [5] = molecular target: Ras-related C3 botulinum toxin substrate 1 (Homo sapiens) (UniProt P63000); experiment: wildtype Rac1 GTP binding inhibitors, dose response, biochemical, multiplex bead flow cytometry (AID 1340;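 active means dose curve with midpoint inside tested range, moderate steepness, plateau gap beyond fit error, low compound glow and bead-link interference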); conditions: GST-Rac1 beads, Bodipy-FL-GTP binding; at 100 µM (top of the series) unless noted
# [6] = molecular target: GTPase HRas (Homo sapiens) (UniProt P01112); experiment: activated Ras mutant GTP binding inhibitors, dose response, biochemical, multiplex bead flow cytometry (AID 1341;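 active means dose-response curve with midpoint inside the tested range, moderate steepness, significant amplitude and little compound fluorescence or bead-attachment interference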;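 further: GST-tagged constitutively activated Ras mutant immobilized on beads and multiplexed with other GTPases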)
# [7] = RPL19A-GFP modulators, yeast TOR pathway, confirmation, cell-based, S. cerevisiae, flow cytometry, cherry picks, mother/daughter gates (AID 2270;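 active means GFP response below 50% of the DMSO control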); conditions: S. cerevisiae RPL19A-GFP strain, 3 h, at 10 µM, stronger effect = lower value, 100 = same GFP as DMSO wells
# [8] = LAP4-GFP expression modulators in yeast, confirmation, cell-based, cherry picks, flow cytometry, mother/daughter gates (AID 2271;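 active means GFP response above 150% of the DMSO control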;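 further: ratio of sample to DMSO plate mean so 100% equals DMSO level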); conditions: S. cerevisiae LAP4-GFP strain, 3 h, at 10 µM, stronger effect = higher value, 100 means same as DMSO control
# [9] = modulators of MEP2-GFP levels in yeast, confirmation, S. cerevisiae, flow cytometry GFP, cherry picks (AID 2272;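 active means GFP response above 150% of the DMSO control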;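 further: ratio of well signal to plate DMSO mean so 100% equals DMSO level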); conditions: S. cerevisiae MEP2-GFP strain, 3 h, at 10 µM, stronger effect = higher value
# [10] = AGP1-GFP expression modulators, hit retest, confirmation, cell-based, flow cytometry, S. cerevisiae, cherry picks (AID 2273);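 further: median GFP channel fluorescence over the whole cell population gate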; conditions: S. cerevisiae AGP1-GFP strain, 3 h, at 10 µM
# [11] = modulators of CIT2-GFP expression in yeast, confirmation, S. cerevisiae, GFP fusion, cherry picks, mother/daughter gates (AID 2274); conditions: S. cerevisiae CIT2-GFP strain, flow cytometry, 3 h, at 10 µM, stronger effect = higher value
# [12] = inhibitors of CD8+ T cell-vesicle binding, pilot screen, LFA-1/ICAM-1 modulator project, MLPCN validation set, flow cytometry (AID 2523;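 active means response below a set limit, under 55% cells CD8-positive and vesicle-bound, and CD8 cells' 90th-percentile brightness under 279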;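 on vesicle binding response: mean PE anti-B7-1 fluorescence of CD8+ cells relative to row control; 100% = QL9-loaded vesicles with DMSO vehicle in the same plate row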); conditions: 2C mouse CD8+ T cells, at 7 µM, stronger effect = lower value; double positive events: measured here: CD8+/vesicle+ event percentage
# [13] = superoxide lowering in aged yeast cells, pilot screen, validation compound set (AID 2706;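 active means superoxide response below 65% of plate, a cut near 3 SD across the whole screen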;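 further: yeast exposed to compound for one week at 30 degrees C before staining; 100% = mean of all compound wells on the same plate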); conditions: S. cerevisiae aging, superoxide DHE fluorescence; at 10 µM; stronger effect = lower value
# [14] = molecular target: Beta-adrenergic receptor kinase 1 (Homo sapiens) (UniProt P25098); experiment: GRK2 binders displacing RNA aptamer, biochemical, validation, human GRK2, bead flow cytometry (AID 488806;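 active means aptamer binding inhibition above 30%, about 3 SD of noise from non-fluorescent compounds; inactive means inhibition at or below 30%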); conditions: bead-bound GRK2, FAM-aptamer displacement, at 10 µM, stronger effect = higher value
# Chain of Beta-adrenergic receptor kinase 1 (Homo sapiens) (P25098 whole entry, looked up): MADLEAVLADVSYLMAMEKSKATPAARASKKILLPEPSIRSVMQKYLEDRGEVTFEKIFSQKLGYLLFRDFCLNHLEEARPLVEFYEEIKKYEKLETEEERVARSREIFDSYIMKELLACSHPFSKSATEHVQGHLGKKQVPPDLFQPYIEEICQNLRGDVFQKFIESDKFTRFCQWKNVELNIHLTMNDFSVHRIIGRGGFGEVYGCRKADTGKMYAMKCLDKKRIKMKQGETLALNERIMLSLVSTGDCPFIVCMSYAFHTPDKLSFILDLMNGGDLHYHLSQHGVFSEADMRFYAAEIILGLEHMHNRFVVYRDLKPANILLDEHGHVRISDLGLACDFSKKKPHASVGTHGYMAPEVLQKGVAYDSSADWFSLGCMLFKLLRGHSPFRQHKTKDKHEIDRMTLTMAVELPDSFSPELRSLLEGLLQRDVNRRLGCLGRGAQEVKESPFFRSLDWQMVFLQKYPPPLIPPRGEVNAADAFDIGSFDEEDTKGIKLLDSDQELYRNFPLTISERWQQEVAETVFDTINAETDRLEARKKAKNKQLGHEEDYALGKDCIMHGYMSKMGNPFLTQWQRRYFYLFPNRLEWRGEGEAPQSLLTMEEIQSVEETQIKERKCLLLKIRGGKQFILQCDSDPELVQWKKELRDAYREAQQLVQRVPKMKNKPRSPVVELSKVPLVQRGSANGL
# [15] = molecular target: Beta-2 adrenergic receptor (Homo sapiens) (UniProt P07550); experiment: beta2AR agonists driving receptor internalization, pilot screen, cell-based, FAP fluorogen, flow cytometry, validation set (AID 504459;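 active means percent response above 42, roughly 3 SD of non-fluorescent test compounds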;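 further: agonist-driven loss of surface beta2AR via internalization measured by FAP dye flow cytometry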); conditions: Am2.2-beta2AR cells, FAP surface receptor flow cytometry; at 10 µM; stronger effect = higher value
# Chain of Beta-2 adrenergic receptor (Homo sapiens) (P07550 whole entry, looked up): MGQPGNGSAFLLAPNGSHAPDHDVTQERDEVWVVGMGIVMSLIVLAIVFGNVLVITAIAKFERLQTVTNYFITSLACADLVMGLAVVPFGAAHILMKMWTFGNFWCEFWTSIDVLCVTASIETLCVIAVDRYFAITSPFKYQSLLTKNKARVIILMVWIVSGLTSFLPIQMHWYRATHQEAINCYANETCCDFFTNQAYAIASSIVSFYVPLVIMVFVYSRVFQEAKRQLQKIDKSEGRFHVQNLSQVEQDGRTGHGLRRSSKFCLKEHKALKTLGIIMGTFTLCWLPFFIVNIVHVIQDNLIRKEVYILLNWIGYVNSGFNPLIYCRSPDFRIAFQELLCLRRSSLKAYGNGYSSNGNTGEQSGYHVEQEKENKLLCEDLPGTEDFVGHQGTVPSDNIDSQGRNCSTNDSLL
# [16] = molecular target: AP-2 complex subunit beta (Homo sapiens) (UniProt P63010); experiment: inhibitors of arrestin peptide binding to AP2, pilot screen, biochemical, validation set, GST-AP2 beads, flow cytometry (AID 504541;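 active means inhibition above 54%, about 3 SD of non-fluorescent compounds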;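 further: AP2 carries R879A mutation and is captured from E. coli lysate; bead-bound FITC arrestin peptide fluorescence measuring arrestin peptide binding to AP2; 0% = DMSO wells and 100% = excess unlabeled arrestin peptide control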); conditions: FITC arrestin peptide, at 10 µM, stronger effect = higher value, AP2 beta2 appendage fragment, R879A mutant
# Chain of AP-2 complex subunit beta (Homo sapiens) (P63010 whole entry, looked up, the tested form may be a part, one chain of several): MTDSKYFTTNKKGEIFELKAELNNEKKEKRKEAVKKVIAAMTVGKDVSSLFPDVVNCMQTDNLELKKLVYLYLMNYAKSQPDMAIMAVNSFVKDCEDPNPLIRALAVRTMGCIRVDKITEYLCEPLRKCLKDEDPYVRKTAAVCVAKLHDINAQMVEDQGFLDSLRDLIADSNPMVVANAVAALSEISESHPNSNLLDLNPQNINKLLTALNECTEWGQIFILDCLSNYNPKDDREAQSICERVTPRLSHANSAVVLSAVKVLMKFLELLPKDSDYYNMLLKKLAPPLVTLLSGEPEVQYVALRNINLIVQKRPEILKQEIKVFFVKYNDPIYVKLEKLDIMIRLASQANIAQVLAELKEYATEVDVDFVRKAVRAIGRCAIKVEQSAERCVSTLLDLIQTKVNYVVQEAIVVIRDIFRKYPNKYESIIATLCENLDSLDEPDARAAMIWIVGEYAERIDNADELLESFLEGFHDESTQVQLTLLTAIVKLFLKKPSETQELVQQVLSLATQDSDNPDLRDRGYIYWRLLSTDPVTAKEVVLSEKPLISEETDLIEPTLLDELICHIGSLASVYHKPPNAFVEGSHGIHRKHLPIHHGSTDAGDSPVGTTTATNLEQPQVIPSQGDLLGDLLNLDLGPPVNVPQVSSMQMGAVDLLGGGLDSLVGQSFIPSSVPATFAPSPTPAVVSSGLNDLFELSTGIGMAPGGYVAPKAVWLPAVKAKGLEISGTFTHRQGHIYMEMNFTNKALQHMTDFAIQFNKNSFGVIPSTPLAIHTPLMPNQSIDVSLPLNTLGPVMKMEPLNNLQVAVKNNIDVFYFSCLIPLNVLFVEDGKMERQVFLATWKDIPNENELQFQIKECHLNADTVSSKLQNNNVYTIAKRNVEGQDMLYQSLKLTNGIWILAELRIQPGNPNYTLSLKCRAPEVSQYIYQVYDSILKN
# [17] = yeast V-ATPase proton transport modulators, S. cerevisiae, pHLuorin, HTS validation (AID 504600; in the data active means response above about 15%;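 further: plate controls were DMSO for no effect and reference compound for full effect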); conditions: S. cerevisiae pHLuorin cytosolic pH, at 10 µM, stronger effect = higher value
# [18] = system: anti-desmoglein-3 scFv antibody binding to human DSG3; experiment: inhibitors of anti-DSG3 scFv binding to DSG3, pilot screen, biochemical, validation compound set, bead-based, flow cytometry (AID 588368;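 active means binding below the plate cutoff, the plate median minus 3 SD, with a reading above zero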;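 further: signal is the median channel fluorescence of bead-bound GFP antibody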); conditions: Protein G beads, DSG3-Fc, scFv-GFP binding, at 10 µM, stronger effect = lower value
# [19] = inhibitors of fungal efflux pumps CDR1, CDR2, MDR1, pilot screen, validation compound set, multiplex, phenotypic (AID 588506;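 active means efflux inhibition above 0.42, the validation set average plus 4 SD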;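 further: Nile Red retained in cells so higher fluorescence means more efflux inhibition; 0 = negative control wells and 1 = enniatin B 25 µM full block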); conditions: S. cerevisiae pump-expressing triplex, Nile Red efflux flow cytometry; at 10 µM; stronger effect = higher value; the pumps come from Candida albicans
# [20] = molecular target: ATP-binding cassette sub-family B member 6 (Homo sapiens) (UniProt Q9NP58); experiment: ABCB6 transporter inhibitors, pilot screen, K562-ABCB6 cells, flow cytometry, validation set (AID 588550;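 active means inhibition above the screen-wide mean plus 3 SD, about 51%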;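 further: 0% = DMSO wells and 100% = benzethonium chloride 70 µM positive control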); conditions: K562-ABCB6 porphyrin accumulation, 1 h, at 10 µM, stronger effect = higher value
# Chain of ATP-binding cassette sub-family B member 6 (Homo sapiens) (Q9NP58 whole entry, looked up): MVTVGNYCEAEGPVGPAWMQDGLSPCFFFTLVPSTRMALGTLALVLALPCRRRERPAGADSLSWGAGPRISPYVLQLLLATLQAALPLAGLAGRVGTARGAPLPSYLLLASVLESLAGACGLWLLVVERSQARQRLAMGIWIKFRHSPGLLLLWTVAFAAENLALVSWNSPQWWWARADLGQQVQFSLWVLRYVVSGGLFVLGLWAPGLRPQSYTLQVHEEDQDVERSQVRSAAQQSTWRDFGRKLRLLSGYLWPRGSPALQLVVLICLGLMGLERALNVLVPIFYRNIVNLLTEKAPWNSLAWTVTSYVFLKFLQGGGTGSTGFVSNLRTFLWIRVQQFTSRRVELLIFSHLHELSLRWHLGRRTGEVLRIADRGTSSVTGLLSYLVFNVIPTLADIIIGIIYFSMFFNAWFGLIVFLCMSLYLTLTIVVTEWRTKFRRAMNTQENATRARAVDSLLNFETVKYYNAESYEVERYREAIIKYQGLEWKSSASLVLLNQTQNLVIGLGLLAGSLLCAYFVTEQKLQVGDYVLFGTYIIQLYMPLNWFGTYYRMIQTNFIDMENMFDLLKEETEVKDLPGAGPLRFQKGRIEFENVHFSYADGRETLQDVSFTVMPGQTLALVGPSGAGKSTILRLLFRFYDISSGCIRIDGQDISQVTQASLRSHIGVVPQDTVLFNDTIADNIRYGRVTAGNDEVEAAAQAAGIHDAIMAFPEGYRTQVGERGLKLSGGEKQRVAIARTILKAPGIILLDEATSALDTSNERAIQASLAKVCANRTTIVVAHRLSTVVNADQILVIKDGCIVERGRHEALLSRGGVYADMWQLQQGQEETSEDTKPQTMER
# [21] = promoters of myeloid differentiation in arrested cells, primary screen, cell-based, GFP/MAC1 double positive, flow cytometry, validation set (AID 588685;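 active means differentiation response of at least 50%, scaled between solvent and reference control, from cells with both markers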;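 further: compound exposure lasts four days before antibody staining and flow analysis; 0% = DMSO wells and 100% = 5 µM fulvestrant positive control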); conditions: ER-HoxA9 marrow cells, stronger effect = higher value, normalized: vehicle 0, fulvestrant 100
# [22] = molecular target: Regulator of G-protein signaling 16 (Homo sapiens) (UniProt O15492); experiment: modulators of RGS–Galpha-o binding, primary screen, biochemical, multiplexed beads, flow cytometry, RGS4/7/8/16/19 (AID 1504); conditions: multiplexed bead flow cytometry, measured here: RGS16 interaction, at 10 µM;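 further: fluorescently labeled Galpha-o bound to GDP with aluminium fluoride binding biotinylated RGS beads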
# [23] = molecular target: Regulator of G-protein signaling 19 (Homo sapiens) (UniProt P49795); experiment: as above; conditions: multiplexed bead flow cytometry, measured here: RGS19 interaction, at 10 µM
# [24] = molecular target: Regulator of G-protein signaling 7 (Homo sapiens) (UniProt P49802); experiment: as above; conditions: multiplexed bead flow cytometry, measured here: RGS7 interaction, at 10 µM
# [25] = molecular target: Regulator of G-protein signaling 8 (Homo sapiens) (UniProt P57771); experiment: as above; conditions: multiplexed bead flow cytometry, measured here: RGS8 interaction, at 10 µM
# [26] = compound autofluorescence in yeast s288c, dose response, artefact control for yeast TOR pathway GFP screen, s288c strain (AID 2757;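 active means fluorescence span over the dose series, or activity score, above about 33, limit read from the data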;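 further: thousands of bead-calibrated equivalent soluble fluorophore molecules from median cell fluorescence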); conditions: S. cerevisiae s288c, 520 nm autofluorescence, flow cytometry, 3 h; at 33 µM; stronger effect = higher value; zero means same as solvent-only cells
# [27] = measured here: daughter cell gate
# [28] = measured here: mother cell gate
# [29] = measured here: daughter cell gate response
# [30] = measured here: mother cell gate response
structure (smiles),measurement,setting,value
Oc1ccc2ccccc2c1/C=N/Nc1nnc(-c2ncc[nH]2)c2ccccc12,outcome,[1],inactive
same,"fluorescence, percent of control (lower = inhibition)",[2],44%
same,"GTP binding, percent of control",[3],59.7%
same,outcome,[4],inactive
same,"GTP binding signal, raw median fluorescence (lower = inhibition) (MCF (arbitrary fluorescence units))",[5],138
same,outcome,[6],inactive
same,GFP response vs DMSO,[7],108% (inactive)
same,GFP response vs DMSO,[7]; [27],91.9%
same,GFP response vs DMSO,[7]; [28],108%
same,GFP response relative to DMSO,[8],123% (inactive)
same,GFP response relative to DMSO,[8]; [29],119%
same,GFP response relative to DMSO,[8]; [30],128%
same,GFP response vs DMSO,[9],137% (inactive)
same,"GFP response, % of DMSO",[10],95.9% (inactive)
same,"GFP response, % of DMSO",[11],162% (active)
same,"GFP response, % of DMSO",[11]; [27],114%
same,"GFP response, % of DMSO",[11]; [28],205%
COC(=O)c1ccc2nc(Nc3nc4c(F)cc(F)cc4s3)sc2c1,outcome,[1],inactive
same,"fluorescence, percent of control (lower = inhibition)",[2],33.7%
same,"GTP binding, percent of control",[3],85.9%
same,outcome,[4],inactive
same,"GTP binding signal, raw median fluorescence (lower = inhibition) (MCF (arbitrary fluorescence units))",[5],286
same,outcome,[6],inactive
same,GFP response vs DMSO,[7],98.2% (inactive)
same,GFP response vs DMSO,[7]; [27],97.3%
same,GFP response vs DMSO,[7]; [28],98.3%
same,GFP response relative to DMSO,[8],91.2% (inactive)
same,GFP response relative to DMSO,[8]; [29],90.4%
same,GFP response relative to DMSO,[8]; [30],93%
same,GFP response vs DMSO,[9],101% (inactive)
same,"GFP response, % of DMSO",[10],102% (inactive)
same,"GFP response, % of DMSO",[11],99.7% (inactive)
same,"GFP response, % of DMSO",[11]; [27],98.4%
same,"GFP response, % of DMSO",[11]; [28],98.7%
CCN1/C(=C/C=C/C=C/c2sc3ccccc3[n+]2CC)Sc2ccccc21,outcome,[1],inactive
same,"fluorescence, percent of control (lower = inhibition)",[2],1.8%
same,"GTP binding, percent of control",[3],2%
same,"GTP binding, % of control",[4],4.4% [at 3.7 µM] (inactive)
same,"GTP binding signal, raw median fluorescence (lower = inhibition) (MCF (arbitrary fluorescence units))",[5],1.8
same,outcome,[6],inactive
same,double positive events,[12],81.6%
same,vesicle binding response,[12],109% (inactive)
same,superoxide response (% of plate),[13],89.6% (inactive)
same,aptamer binding inhibition,[14],39% (active)
same,response,[15],-16.6% (inactive)
same,inhibition,[16],75.8% (active)
same,response,[17],-3.07% (inactive)
same,binding (% of control),[18],121% (inactive)
same,efflux inhibition (fraction of control),[19],0.73 (active)
same,inhibition,[20],10% (inactive)
same,differentiation response,[21],7.37% (inactive)
CN(c1ccccc1)c1ccc(/C=c2\s/c(=C(/C#N)C(=O)C(C)(C)C)n(Cc3ccco3)c2=O)cc1,outcome,[1],inactive
same,"fluorescence, percent of control (lower = inhibition)",[2],160%
same,"GTP binding, percent of control",[3],157%
same,outcome,[4],inactive
same,"GTP binding signal, raw median fluorescence (lower = inhibition) (MCF (arbitrary fluorescence units))",[5],180
same,outcome,[6],inactive
same,RGS16–Galpha-o binding response,[22],551%
same,RGS19–Galpha-o binding response,[23],4650%
same,RGS7–Galpha-o binding response,[24],421%
same,RGS8–Galpha-o binding response,[25],134%
same,GFP response vs DMSO,[7],118% (inactive)
same,GFP response vs DMSO,[7]; [27],118%
same,GFP response vs DMSO,[7]; [28],116%
same,GFP response relative to DMSO,[8],235% (active)
same,GFP response relative to DMSO,[8]; [29],240%
same,GFP response relative to DMSO,[8]; [30],231%
same,GFP response vs DMSO,[9],309% (active)
same,"GFP response, % of DMSO",[10],126% (inactive)
same,"GFP response, % of DMSO",[11],231% (active)
same,"GFP response, % of DMSO",[11]; [27],229%
same,"GFP response, % of DMSO",[11]; [28],230%
same,fluorescence change (kMESF span),[26],19.9 (inactive)
O=C(C#Cc1cccc([N+](=O)[O-])c1)c1ccccc1,outcome,[1],inactive
same,"fluorescence, percent of control (lower = inhibition)",[2],31.6%
same,"GTP binding, percent of control",[3],81%
same,outcome,[4],inactive
same,"GTP binding signal, raw median fluorescence (lower = inhibition) (MCF (arbitrary fluorescence units))",[5],245
same,outcome,[6],inactive
same,GFP response vs DMSO,[7],94.1% (inactive)
same,GFP response vs DMSO,[7]; [27],98%
same,GFP response vs DMSO,[7]; [28],88%
same,GFP response relative to DMSO,[8],190% (active)
same,GFP response relative to DMSO,[8]; [29],167%
same,GFP response relative to DMSO,[8]; [30],178%
same,GFP response vs DMSO,[9],133% (inactive)
same,"GFP response, % of DMSO",[10],113% (inactive)
same,"GFP response, % of DMSO",[11],101% (inactive)
same,"GFP response, % of DMSO",[11]; [27],104%
same,"GFP response, % of DMSO",[11]; [28],91%
Cc1ccc(/C=N/NC(=O)C2CCN(Cc3ccc(F)cc3Cl)CC2)o1,outcome,[1],inactive
same,"fluorescence, percent of control (lower = inhibition)",[2],39%
same,"GTP binding, percent of control",[3],82.7%
same,outcome,[4],inactive
same,"GTP binding signal, raw median fluorescence (lower = inhibition) (MCF (arbitrary fluorescence units))",[5],241
same,outcome,[6],inactive
